The test system of one assay is F380Y. The assay can be described thus: modulators of BK channel variants, profiling panel, selectivity assay, cell-based, U2OS BacMam, thallium flux, beta subunits (AID 1259406).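 Also: initial slope of Thallos dye fluorescence rise after thallium is added; log ratio against the mean of 0.3% DMSO vehicle wells on the same plate.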 The note with it: at 30 µM.
The subject of a further assay is F380Y/beta1. Described as above. The note with it: at 30 µM.

The values that follow come from PubChem BioAssay.

A number with no mark means an inactive call. The source made the active and inactive calls.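 The calls were made as follows: active = thallium flux through the channel raised or lowered by more than 3 SD from vehicle-only wells, actives on both sides; inactive = the rest.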

As to `NS(=O)(=O)c1cc(C(=O)O)c(NCc2ccco2)cc1Cl`, the log fold change Tl+ flux in the assay on F380Y was -0.0179; in the assay on F380Y/beta1, -0.0049.

Consider `CN1CCC(=C2c3ccccc3C=Cc3ccccc32)CC1`, for which the log fold change Tl+ flux was 0.15 (active) in the assay on F380Y and -0.0427 in the assay on F380Y/beta1.

Turning to `C[C@@H]1C[C@H]2[C@@H]3CCC4=CC(=O)C=C[C@]4(C)[C@@]3(F)[C@@H](O)C[C@]2(C)[C@H]1C(=O)CO`, the log fold change Tl+ flux with F380Y was 0.0533; in the assay with F380Y/beta1, 0.0836.

On to `C#C[C@]1(O)CC[C@H]2[C@@H]3CCc4cc(OC)ccc4[C@H]3CC[C@@]21C`, for which the log fold change Tl+ flux in the assay with F380Y is -0.0454; in the assay with F380Y/beta1 it was -0.0068.

For the compound `C#C[C@]1(O)CC[C@H]2[C@@H]3[C@H](C)CC4=C(CCC(=O)C4)[C@H]3CC[C@@]21C`, the results for the log fold change Tl+ flux with F380Y and with F380Y/beta1 were 0.0382 and 0.123 (active), respectively.

`COc1ccc(C(=O)NCc2ccc(OCCN(C)C)cc2)cc1OC`: the log fold change Tl+ flux with F380Y is -0.0346; in the assay with F380Y/beta1, -0.00341.

As to `O=C(NCCN1CCOCC1)c1ccc(Cl)cc1`, the log fold change Tl+ flux in the assay on F380Y is -0.0393; in the assay with F380Y/beta1, -0.0206.

For the compound `CC(C)(O)c1ccccc1CC[C@@H](SCC1(CC(=O)O)CC1)c1cccc(/C=C/c2ccc3ccc(Cl)cc3n2)c1`, the log fold change Tl+ flux in the assay with F380Y was 0.278 (active); in the assay on F380Y/beta1 it was 0.853 (active).

With `COC(=O)C1=C(C)NC(C)=C(C(=O)OC(C)C)C1c1cccc2nonc12` (centres undefined), the log fold change Tl+ flux in the assay with F380Y is 0.00609; in the assay with F380Y/beta1 it was 0.106 (active).

Consider `CCc1oc2ccccc2c1C(=O)c1cc(Br)c(O)c(Br)c1`, for which the log fold change Tl+ flux with F380Y was 0.395 (active); in the assay on F380Y/beta1 it was 0.958 (active).

For the compound `CN1CCN(C2=Nc3cc(F)ccc3Cc3ccccc32)CC1`, the log fold change Tl+ flux is 0.06 in the assay on F380Y and 0.0457 in the assay with F380Y/beta1.

As to `NC1CCN(c2nc3c(cc2F)c(=O)c(C(=O)O)cn3-c2ccc(F)cc2F)C1` (centres undefined), the results for the log fold change Tl+ flux with F380Y and in the assay on F380Y/beta1 were -0.0112 and 0.0192, respectively.

As to `CC1(C)O[C@@H]2C[C@H]3[C@@H]4C[C@H](F)C5=CC(=O)C=C[C@]5(C)[C@@]4(F)[C@@H](O)C[C@]3(C)[C@]2(C(=O)CO)O1`, the values for the log fold change Tl+ flux with F380Y and in the assay with F380Y/beta1 were 0.2 (active) and 0.211 (active), respectively.

On to `Nc1nc(F)nc2c1ncn2[C@@H]1O[C@H](CO)[C@@H](O)[C@@H]1O`, for which the log fold change Tl+ flux in the assay with F380Y was 0.0242; in the assay on F380Y/beta1, -0.00658.

`CCc1nn(CCCN2CCN(c3cccc(Cl)c3)CC2)c(=O)n1CCOc1ccccc1`: the log fold change Tl+ flux with F380Y is -0.403 (active); with F380Y/beta1, -0.178 (active).

Consider `CN1CCC(=C2c3ccccc3CC(=O)c3sccc32)CC1`, for which the log fold change Tl+ flux is 0.0548 in the assay with F380Y and 0.0457 in the assay with F380Y/beta1.

As for `O=C1N(c2ccccc2)c2ccccc2C1(Cc1ccncc1)Cc1ccncc1`, the log fold change Tl+ flux with F380Y was 0.0425; in the assay with F380Y/beta1, -0.0119.

As for `Oc1ccc(C2CNCCc3c2cc(O)c(O)c3Cl)cc1` (centres undefined), the log fold change Tl+ flux with F380Y is 0.0202; in the assay on F380Y/beta1, -0.0465.

As for `OCc1cccnc1`, the log fold change Tl+ flux in the assay with F380Y was -0.0134; with F380Y/beta1, -0.0115.

Turning to `COc1cc2nc(N3CCN(C(=O)C4CCCO4)CC3)nc(N)c2cc1OC` (centres undefined), the results for the log fold change Tl+ flux in the assay with F380Y and in the assay with F380Y/beta1 were 0.0434 and -0.102, respectively.

Regarding `Cc1[nH]cnc1CN1CCc2c(c3ccccc3n2C)C1=O`, the log fold change Tl+ flux with F380Y was 0.0315; in the assay on F380Y/beta1, 0.0327.

Consider `O=C1Nc2ccc(Cl)cc2[C@@](C#CC2CC2)(C(F)(F)F)O1`, for which the log fold change Tl+ flux with F380Y was 0.0449; in the assay on F380Y/beta1, 0.167 (active).

For `Cc1ccsc1C(=CCCN1CCC[C@@H](C(=O)O)C1)c1sccc1C`, the values for the log fold change Tl+ flux in the assay with F380Y and with F380Y/beta1 were 0.0491 and 0.0426, respectively.

Consider `CN1[C@@H]2CC[C@H]1CC(OC(=O)c1c[nH]c3ccccc13)C2` (some centres undefined), for which the log fold change Tl+ flux in the assay on F380Y is 0.0406; in the assay on F380Y/beta1, 0.0426.

Consider `O=C(c1ccc(F)cc1)C1CCN(CCn2c(=S)[nH]c3ccccc3c2=O)CC1`, for which the log fold change Tl+ flux in the assay with F380Y is 0.0153; with F380Y/beta1, 0.00744.

For `COc1cc2nc(N3CCN(C(=O)C4COc5ccccc5O4)CC3)nc(N)c2cc1OC` (centres undefined), the log fold change Tl+ flux was -0.351 (active) in the assay on F380Y and -0.143 (active) in the assay on F380Y/beta1.

Take `C[C@H](NC(CCc1ccccc1)C(=O)O)C(=O)N1CCC[C@H]1C(=O)O` (some centres undefined): the log fold change Tl+ flux in the assay on F380Y is 0.0291; in the assay on F380Y/beta1, 0.00867.

Take `CCOc1cc(CC(=O)N[C@@H](CC(C)C)c2ccccc2N2CCCCC2)ccc1C(=O)O`: the log fold change Tl+ flux with F380Y was 0.252 (active); in the assay with F380Y/beta1, 0.45 (active).

Turning to `C[C@@H]1CN(CCCn2c3ccccc3c3ccccc32)C[C@H](C)N1`, the log fold change Tl+ flux was 0.145 (active) in the assay on F380Y and 0.208 (active) in the assay on F380Y/beta1.

`COc1ccc2nc(S(=O)Cc3ncc(C)c(OC)c3C)[nH]c2c1` (centres undefined): the figures for the log fold change Tl+ flux in the assay with F380Y and with F380Y/beta1 were 0.0402 and 0.0641, respectively.

Consider `CC(Cc1ccccc1)(NC(=O)CN)c1ccccc1` (centres undefined), for which the log fold change Tl+ flux in the assay with F380Y is 0.0343; in the assay on F380Y/beta1, 0.0342.

In the case of `O=C1[C@H]2CCCC[C@H]2C(=O)N1CCCCN1CCN(c2nsc3ccccc23)CC1`, the log fold change Tl+ flux in the assay with F380Y was 0.0537; with F380Y/beta1, 0.0543.
